A selection: hits, their analogues and other compounds. The true share with any hit is near 3.4%.
NTR1 ag: activates human neurotensin receptor 1; 0.17% of 330,000 active; NTR1-U2OS beta-arrestin-GFP spot imaging, agonist mode; activation, % at 20 µM; AID 493036;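 active means activation at or above 40% of the spot to cytoplasm intensity ratio, with at least 20 cells analyzed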
MEKK2 mut-MEK5: signal of MEK5 binding to mutant human MEKK2 PB1 domain. bead flow cytometry, Alexa488-MEK5 binding to MEKK2 mutant. percent response, % at 10 µM. 0.35% of 290,000 active. AID 1530; in the data active means percent response above about 24%, passing the limit was not always enough
MEKK2wt PB1 HTS: raises or lowers MEK5 binding to wildtype human MEKK2 PB1 domain; Q9Y2U5; bead flow cytometry, Alexa488-MEK5 binding to MEKK2 WT; actives lie on both sides; 1.1% of 290,000 active; binding response (% of control), % at 10 µM; in the data active means binding response below about 67% or above about 130%
MEKK3 PB1 HTS: modulators (inhibitors or enhancers) of MEK5 binding to human MEKK3 PB1 domain. AID 1529. 1.4% of 290,000 active. Q99759. binding response (% of control), % at 10 µM. bead-based flow cytometry, Alexa488-MEK5 binding to MEKK3; actives lie on both sides; 0 = blocked by unlabeled MEK5, 100 = vehicle;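 active means binding response more than 3 SD above or below the average of its plate-row segment, actives on both sides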;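 further: Alexa488 bead fluorescence after subtracting the streptavidin-only scavenger bead signal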
ANO1 activ: mouse TMEM16A channel activation, primary screen; Q8BHY3; HEK293 TMEM16A/YFP-H148Q/I152L, iodide quench fluorescence; hits give low values; B-score at 10 µM; 0.3% of 340,000 active; AID 623877;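 active means fluorescence-ratio B-score plate-corrected deviation score at least 3 library SD below zero, with starting fluorescence score within 5 deviations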;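 further: channel opened by trigger with iodide after compound preincubation; score built on the fluorescence ratio of max minus min over baseline; more negative score means more quench and so TMEM16A activation or potentiation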
Target sequence (Q8BHY3 whole entry, looked up): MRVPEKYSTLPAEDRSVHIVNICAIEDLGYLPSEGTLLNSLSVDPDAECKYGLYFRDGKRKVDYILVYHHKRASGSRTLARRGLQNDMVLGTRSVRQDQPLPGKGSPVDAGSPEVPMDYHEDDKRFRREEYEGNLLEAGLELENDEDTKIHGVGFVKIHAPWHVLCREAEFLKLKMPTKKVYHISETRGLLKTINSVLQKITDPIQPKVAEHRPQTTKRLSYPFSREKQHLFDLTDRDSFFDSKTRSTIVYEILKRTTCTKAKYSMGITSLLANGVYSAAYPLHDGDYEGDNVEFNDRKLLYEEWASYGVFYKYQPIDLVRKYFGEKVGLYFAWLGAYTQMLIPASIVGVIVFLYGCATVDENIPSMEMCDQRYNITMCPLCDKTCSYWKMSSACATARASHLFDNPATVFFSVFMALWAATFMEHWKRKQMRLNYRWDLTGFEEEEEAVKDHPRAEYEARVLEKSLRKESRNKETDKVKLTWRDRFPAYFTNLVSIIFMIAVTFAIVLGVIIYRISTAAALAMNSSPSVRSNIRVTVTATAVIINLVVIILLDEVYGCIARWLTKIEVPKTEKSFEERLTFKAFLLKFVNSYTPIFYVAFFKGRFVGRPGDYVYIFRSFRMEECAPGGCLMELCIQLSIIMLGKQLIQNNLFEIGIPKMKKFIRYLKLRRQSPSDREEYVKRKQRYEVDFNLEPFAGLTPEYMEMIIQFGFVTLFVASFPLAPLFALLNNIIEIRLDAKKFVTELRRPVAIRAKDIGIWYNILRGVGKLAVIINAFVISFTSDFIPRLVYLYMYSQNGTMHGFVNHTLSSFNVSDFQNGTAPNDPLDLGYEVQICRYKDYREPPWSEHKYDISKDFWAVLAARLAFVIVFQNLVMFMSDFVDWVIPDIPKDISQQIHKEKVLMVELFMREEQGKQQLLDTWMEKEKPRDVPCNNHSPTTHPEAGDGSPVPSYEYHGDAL
ANO1 block: mouse TMEM16A channel inhibition, primary screen; normalized B-score (activity score, 25-100; higher = stronger inhibition) at 10 µM; HEK293 TMEM16A/YFP iodide influx fluorescence, ionomycin; 1.2% of 310,000 active;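 active means ratio plate-corrected score three or more library SD toward inhibition, starting fluorescence score within five deviations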;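 further: score derived from kinetic fluorescence span divided by baseline fluorescence per well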
NTR1 ag confirm: confirmation of agonists of human NTR1; 38% of 480 active; AID 504550; activation, % at 20 µM; NTR1-U2OS beta-arrestin-GFP translocation imaging; shares compounds with NTR1 ag;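 active means mean activation at 20 µM of at least 40%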
Numbers stand for hits; – = inactive; · = not tested or not shown.

SMILES | NTR1 ag | MEKK2 mut-MEK5 | MEKK2wt PB1 HTS | MEKK3 PB1 HTS | ANO1 activ | ANO1 block | NTR1 ag confirm
Cc1ccc(-c2ccc(/C=C3\C(=O)ON=C3c3ccccc3)o2)c([N+](=O)[O-])c1 | 100 | – | – | – | -5.7 | 100 | 85
CCOC(=O)N1CCC2(CC1)C(C#N)=C(N)Oc1n[nH]c(C)c12 | – | – | – | – | – | – | ·
Cc1nn(Cc2ccccc2)c(Cl)c1C(=O)OCC#N | – | – | – | – | – | – | ·
NNC(=O)c1nn(-c2ccc(Cl)cc2)ccc1=O | – | – | – | – | – | – | ·
Cc1ccc(O)c(-c2cc(-c3cccc(Br)c3)n[nH]2)c1 | 54 | – | – | – | – | – | –
CCn1c(SCc2ccc(Cl)cc2Cl)nc2nc3c(cc2c1=O)CCCC3 | 44 | – | – | – | – | – | –
Oc1ccc(-c2nc3c4c(ncn3n2)-c2ccccc2CC42CCCC2)cc1 | 46 | – | – | – | – | – | –
CC(C)c1ccc(NC2CCCN(C(=O)c3cccc(N4CCNC4=O)c3)C2)cc1 (stereo unspecified) | – | – | – | – | – | – | ·
CCCCn1c(SCC(=O)N2CCC(C)CC2)nc2cc(S(N)(=O)=O)ccc21 | 44 | – | – | – | – | – | 50
Cc1cc2c(cc1C)CSC(c1ccccc1O)SC2 | 51 | – | – | – | – | – | –
Cc1cccc(N2CCN(S(=O)(=O)c3c(C)nc4scc(C)n4c3=O)CC2)c1C | – | – | – | – | – | – | ·
CC(=O)Nc1ccc(Nc2nc(C)c([N+](=O)[O-])c(Nc3ccccc3)n2)cc1 | 46 | – | – | – | – | – | –
C[C@H](NC(=O)c1nc[nH]c1C(=O)N1CCN(C(=O)OC(C)(C)C)CC1)C(=O)OC(C)(C)C | – | · | · | · | – | – | ·
CCCC(=O)NC(=S)Nc1cccc(Cl)c1N1CCCC1 | 51 | – | – | – | – | – | –
CCc1ccc(-c2nc(CN3CCC(C(=O)N4CCN(c5ccccn5)CC4)CC3)c(C)o2)cc1 | – | · | · | · | – | – | ·
N=c1c(C(=O)NCCc2ccccc2)cc2c(=O)n3ccccc3nc2n1Cc1ccco1 | 43 | – | – | – | – | – | –
Clc1ccc(CN2CCc3c([nH]c4ccccc34)C2)cc1Cl | 65 | – | – | – | – | – | –
Cc1ccccc1NCC(=O)Nc1cc(S(=O)(=O)N2CCCCC2)ccc1C | – | · | · | · | – | · | ·
COc1ccccc1/C=C/C(=O)NCc1ccccn1 | – | – | – | – | – | – | ·
COCC(=O)N/N=C/c1c(C)[nH]n(-c2ccccc2)c1=O | – | – | – | – | – | – | ·
CCOc1ccc(C(=O)OCC(=O)NC2CCCC2)cc1OCC | – | – | – | – | – | – | ·
COc1cccc(NC(=O)C(NC2CCCC2)c2ccccc2)c1 (stereo unspecified) | – | – | – | – | – | – | ·
CCN(CC)c1ccc(C(=O)N/N=C(\C)c2ccc(OC)c(OC)c2)cc1 | – | – | – | – | – | – | ·
CC(C)CC(=O)N1CCN(C(=O)c2ccc(F)cc2)CC1 | – | – | – | – | – | – | ·
COc1cc(C(=O)N/N=C/c2ccc(OC(=O)c3cccc(C)c3)cc2)ccc1O | 52 | – | – | – | – | – | –
SMILES | NTR1 ag | MEKK2 mut-MEK5 | MEKK2wt PB1 HTS | MEKK3 PB1 HTS | ANO1 activ | ANO1 block | NTR1 ag confirm
Cc1ccccc1C(=O)N1CCc2cc(-c3csc(NC(=O)CN4CCCC4)n3)ccc21 | 54 | – | – | – | – | 25 | –
Cc1noc(/C=C/N(C)C)c1S(=O)(=O)N1CCCC(C(=O)NCc2ccccc2Cl)C1 (stereo unspecified) | – | · | · | · | – | – | ·
CCOc1cccc(/C=C/c2ccc3cccc(O)c3n2)c1OC | 79 | – | – | – | – | – | –
Cc1ccc(C2C(C#N)=C(N)Oc3cc(N)ccc32)cc1 (stereo unspecified) | – | – | – | – | – | – | ·
O=C(COCC(=O)Nc1cccc(C(F)(F)F)c1)Nc1cccc(C(F)(F)F)c1 | 47 | – | – | – | – | – | –
CCOC(=O)C1CCC(CN(Cc2ccccc2C)S(=O)(=O)c2ccc([N+](=O)[O-])cc2)CC1 (stereo unspecified) | – | – | – | – | – | – | ·
O=C(Nc1ccc(N2CCN(C(=O)c3ccco3)CC2)c(Cl)c1)c1cc2ccccc2o1 | 42 | · | · | · | – | – | 63
COc1cc(/C=N/N2C(=O)c3ccccc3NC2(C)c2cccc([N+](=O)[O-])c2)cc(Br)c1O (stereo unspecified) | – | – | – | – | – | – | ·
CCCOc1ccc(/C(CC)=N/NC(=O)C2(C)CC2(Br)Br)cc1 (stereo unspecified) | 42 | – | – | – | – | – | –
C#CCOCCOCCOCCNc1nc(N2CCN(C(=O)[C@H](CCC(=O)O)n3cc(C(N)Cc4ccc(O)cc4)nn3)CC2)nc(N2CCN(C(=O)[C@H](CCC(=O)O)n3cc(C(N)CC(C)C)nn3)CC2)n1 (stereo partly specified) | – | – | – | – | · | – | ·
Cc1cc(C)n(-c2nnc(Cl)c3ccccc23)n1 | – | – | – | – | – | – | ·
O=C(CC(c1ccccc1)c1cc(Br)ccc1O)NCCN1CCOCC1 (stereo unspecified) | 43 | – | – | – | – | – | –
CCC(=O)Nc1ccc(C(=O)CSc2nnc(-c3ccc(O)cc3)n2CC2CCCO2)cc1OC (stereo unspecified) | – | · | · | · | – | – | ·
CC1=NOC(=O)/C1=C\c1ccc(-c2cc(Cl)ccc2Cl)o1 | 44 | – | – | – | -5.4 | – | 65
CCOC(=O)c1cc(-c2ccccc2)sc1NC(=O)C(C)Sc1nnc(N)s1 (stereo unspecified) | 44 | – | – | – | – | – | –
Cc1[nH]n(-c2ccccc2)c(=O)c1C(=O)c1ccccc1 | – | – | – | – | – | – | ·
CC1CCCC(C)N1C(=O)COC(=O)c1cccs1 (stereo unspecified) | – | · | · | · | – | · | ·
OC(CNCCc1ccc(C(F)(F)F)cc1)COc1ccc2ccccc2c1 (stereo unspecified) | 51 | – | – | – | – | – | –
O=C(COc1ccccc1[N+](=O)[O-])Nc1ccc(NC(=O)c2cc3ccccc3o2)cc1 | 40 | – | – | – | – | – | –
Cc1cc(N2CCOCC2)ccc1/C=C\[N+](=O)[O-] | 40 | – | – | – | – | – | 77
c1ccc(C(c2ccccc2)N2CCN(c3nc4ccccc4n4cnnc34)CC2)cc1 | 42 | – | – | – | · | – | 50
Cc1nn(-c2ccccc2)c(C)c1NC(=O)COC(=O)Cc1ccccc1F | – | · | · | · | – | – | ·
O=C(NC(=S)Nc1cccc(Cl)c1N1CCOCC1)c1cccs1 | 43 | – | – | – | – | – | –
Cc1cc(NC(=O)CN2C(=O)NC3(CCCCCC3)C2=O)no1 | – | – | – | – | – | – | ·
Cc1ccc(NC(=O)c2ccc(Nc3c([N+](=O)[O-])cc([N+](=O)[O-])cc3[N+](=O)[O-])cc2)cc1 | 46 | – | – | – | – | – | –
